These results are taken from PubChem BioAssay AID588335 (The Scripps Research Institute Molecular Screening Center, 2011).

Screen size: about 360,000 compounds; about 4,500 (1.2%) were called active. No stated cut-off is given here; in the data, active means inhibition above about 30%; inactive means the rest. Many of the other results were omitted from the sample, so actives are more common in it than they were.

Broadly, the inhibition is the drop in the measured response relative to a control, in per cent.

The nature of the assay: inhibition of GDH and TPI enzymes – biochemical, absorbance, full deck, artefact control for M. tuberculosis FBA inhibitor project, primary screen (AID 588335).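 Further: 0% = DMSO wells and 100% = wells lacking the enzyme.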 Conditions: GDH-TPI coupled enzyme counterscreen, NADH absorbance; at 4.8 µM; hits give high values.
On to `Cc1ccc(-n2nc3c(c2NC(=O)CCC2CCCCC2)CS(=O)C3)cc1` (centres undefined), for which the inhibition is -6.57% (inactive).

In the case of `CCn1c(O)c(N=NC(=O)c2cccc(S(=O)(=O)N3CCCCC3)c2)c2ccccc21`, the inhibition was 4.32% (inactive).

`CC1C(=O)Nc2ccccc2N1C(=O)c1c(F)cccc1F` (centres undefined): the inhibition was -1.38% (inactive).

In the case of `Nc1c(-c2ccc(F)cc2)cnn1C1CCS(=O)(=O)C1` (centres undefined), the inhibition is 3.77% (inactive).

As for `Cc1cccc(N2CCN(C(=O)CCS(=O)(=O)c3ccc4c(c3)NC(=O)C(C)S4)CC2)c1C` (centres undefined), the inhibition is -2.95% (inactive).

Turning to `CSc1ccc(/C=N/NC(=O)c2cccc(Cl)c2)cc1`, the inhibition is 31.8% (active).

Turning to `Cc1ccccc1/C=C\c1nc(O)c([N+](=O)[O-])c(=O)[nH]1`, the inhibition is 34.9% (active).

For `Cc1cc(NCc2ccco2)n2c(nc3ccccc32)c1C#N`, the inhibition was 8.76% (inactive).

For `Cc1ccc(C)c(NC2=NCC(=O)N2c2ccc3c(c2)OCCO3)c1`, the inhibition is -1.83% (inactive).

Take `Cc1nc2ccc(S(=O)(=O)N(C)CC(=O)NC(C)c3ccccc3)cc2s1` (centres undefined): the inhibition was 14.8% (inactive).

Take `CC1CC(=NNC(=O)C2COc3ccccc3O2)CC(C)(C)C1` (centres undefined): the inhibition was -8.18% (inactive).

As for `O=c1[nH]c2c(c(=O)n1-c1ccccc1)CCO2`, the inhibition was 6.88% (inactive).

`CCSc1nc2sc3c(c2c(=O)n1-c1ccc(C)cc1)CCN(C)C3`: the inhibition was 30.7% (active).

As for `CCC(C)C1(C2CCCC2)NC(=O)NC1=O` (centres undefined), the inhibition was 0.88% (inactive).

As to `O=C1N=C(N2CCc3ccccc3C2)S/C1=C\c1ccc(O)cc1`, the inhibition was 33.1% (active).

Consider `O=S(=O)(c1ccc(SCc2ccc(Br)cc2)nc1)N1CCOCC1`, for which the inhibition is 0.32% (inactive).

With `CCOC(=O)c1sc(N(Cc2ccccc2)C(=O)CN2C(=O)CN(C)C2=O)nc1C`, the inhibition is -10.6% (inactive).

With `COC(=O)C(C(=O)Nc1cccc(Cl)c1C)C1CCCC1` (centres undefined), the inhibition was 2.59% (inactive).

Regarding `CCc1nnc(NS(=O)(=O)c2ccc(NC(=O)c3cccc(OC(F)(F)C(F)F)c3)cc2)s1`, the inhibition was -13% (inactive).

In the case of `COC(=O)c1cnn2c(C(F)(F)F)cc(-c3ccco3)nc12`, the inhibition is 16.7% (inactive).

Take `O=C(Nc1ccc(Cl)cc1)c1cccc(OC(=S)N2CCOCC2)c1`: the inhibition is -5.96% (inactive).

On to `COc1ccccc1Oc1ccc(N/C=C2/CCCC2=O)cc1`, for which the inhibition is 33.3% (active).

In the case of `COc1ccc(O)c(/C=N/N=C/c2cccc([N+](=O)[O-])c2)c1`, the inhibition was -12.3% (inactive).

`O=C(NC1CCC(O)CC1)c1ccc(S(=O)(=O)NCc2ccco2)cc1` (centres undefined): the inhibition is 11.2% (inactive).

Take `CSc1nc2ccccc2cc1/C=C(\C#N)c1ccc(Cl)cc1Cl`: the inhibition was 12.3% (inactive).

Consider `COc1ccc(C2=NS(=O)(=O)N(C)C(C(=O)N3CCCCC3)=C2)cc1`, for which the inhibition was 24.4% (inactive).

Turning to `COc1ccc(/C=N/NC(=O)c2ccc3c(c2)OCCO3)c(OC)c1`, the inhibition was 35.4% (active).

Consider `CC(C)(C)CC(C)(C)NCC(O)COCCOc1ccc(Br)cc1` (centres undefined), for which the inhibition is -7.87% (inactive).

Take `Cc1cc(=O)[nH]c(N/N=C/c2c(C)nn(-c3ccccc3Cl)c2Cl)n1`: the inhibition was 3.41% (inactive).

Regarding `CCOC(=O)c1sc(NC(=O)c2sc(C)nc2C)nc1C`, the inhibition was 34.6% (active).

As to `O=C(Nc1ccc(Br)c2cccnc12)c1ccc(Cn2cc([N+](=O)[O-])cn2)o1`, the inhibition is 4.69% (inactive).

For the compound `NS(=O)(=O)c1ccc(NC(=O)COC(=O)CCc2c[nH]c3ccccc23)cc1`, the inhibition was 4.09% (inactive).

Consider `CCCCC(=O)Nc1nc(C)c(-c2csc(Nc3ccc(Cl)cc3)n2)s1`, for which the inhibition was 11.2% (inactive).

In the case of `CC(=O)N[C@@H](C)C(=O)N1CCC(n2nccc2NC(=O)CCCc2ccccc2)CC1`, the inhibition is 8.3% (inactive).

For the compound `Cc1ccc(NN=Nc2nc3c([nH]2)c(=O)n(C)c(=O)n3C)cc1`, the inhibition is 2.21% (inactive).

Regarding `Cc1csc(Nc2ccc(Cl)cc2)[n+]1-c1ccc(Cl)cc1`, the inhibition was 2.24% (inactive).

Consider `CCOC(=O)c1c(C(C#N)C#N)cc(C)nc1C`, for which the inhibition was 34.7% (active).

For `O=C(COC(=O)c1ccc(N2CCCC2=O)cc1)c1ccc(OC(F)F)cc1`, the inhibition is 2.55% (inactive).

On to `O=C(Cn1nnc(-c2ccccc2)n1)N/N=C/c1ccc(-c2ccc(Cl)cc2)o1`, for which the inhibition is 11.2% (inactive).

As to `Cc1ccc(C(=O)COC(=O)CCCC(=O)NC2CCCCC2)cc1[N+](=O)[O-]`, the inhibition was -3% (inactive).

Turning to `Cc1cc(N2CCN(c3ccc(F)cc3)CC2)n2ncnc2n1`, the inhibition was -5.36% (inactive).

In the case of `Cc1ccc(/C=N/NC(=S)Nc2cccc(S(=O)(=O)N(C)C)c2)o1`, the inhibition was 55.8% (active).

On to `O=C1CSC(=S)N1/N=C/c1ccc(O)c([N+](=O)[O-])c1`, for which the inhibition is 1.6% (inactive).

On to `CN1CCN(C(=O)/C(=C\c2ccc3c(c2)OCO3)NC(=O)c2cccs2)CC1`, for which the inhibition is 13.8% (inactive).
